# Source: PMC7862700, “An all-to-all approach to the identification of sequence-specific readers for epigenetic DNA modifications on cytosine”
# How the values were obtained:
# Test in all cases: DAPPL (digital affinity profiling via proximity ligation, sequencing); 10 mM Tris-HCl pH 7.5, 50 mM NaCl, 1 mM DTT, 4% glycerol, room temperature, 30 min; GST-TFs on glutathione beads, 16-mer random dsDNA library, 0.1% formaldehyde crosslink after washing; high values mean tight binding
# Details in all cases: protein: recombinant; tags: N-terminal GST; dsDNA, one strand shown
# FLI1 = molecular target: T1, FLI1 (Homo sapiens, UniProt Q01543 1-452)
# T1 sequence: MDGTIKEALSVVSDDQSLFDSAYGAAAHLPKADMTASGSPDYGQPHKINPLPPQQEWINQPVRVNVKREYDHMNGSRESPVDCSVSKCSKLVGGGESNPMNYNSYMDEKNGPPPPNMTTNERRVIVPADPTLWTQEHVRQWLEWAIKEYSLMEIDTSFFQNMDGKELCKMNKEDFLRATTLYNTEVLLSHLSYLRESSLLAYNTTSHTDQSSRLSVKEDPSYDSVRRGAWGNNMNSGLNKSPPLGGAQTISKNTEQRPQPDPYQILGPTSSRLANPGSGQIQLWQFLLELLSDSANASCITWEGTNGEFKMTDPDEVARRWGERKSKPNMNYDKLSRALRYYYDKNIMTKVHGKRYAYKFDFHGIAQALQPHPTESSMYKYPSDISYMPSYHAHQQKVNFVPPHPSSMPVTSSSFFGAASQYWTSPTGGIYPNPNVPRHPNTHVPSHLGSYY
# In short: (§1)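 Pools were built from human transcription factors expressed in yeast as GST fusions, captured on glutathione beads and DNA-barcoded, along with a tag-only sample. Incubation with 200 nmole of a 16-mer random double-stranded DNA library lasted 30 min at room temperature in Tris/NaCl/DTT/glycerol buffer, and was followed by washing, 0.1% formaldehyde crosslinking, proximity ligation, PCR amplification and Illumina NextSeq500 sequencing. Binding signal is the quotient of each hexamer's read frequency for a factor and its frequency for the tag-only sample.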
# ELK1 = molecular target: T2, ELK1 (Homo sapiens, UniProt P19419 1-428)
# T2 sequence: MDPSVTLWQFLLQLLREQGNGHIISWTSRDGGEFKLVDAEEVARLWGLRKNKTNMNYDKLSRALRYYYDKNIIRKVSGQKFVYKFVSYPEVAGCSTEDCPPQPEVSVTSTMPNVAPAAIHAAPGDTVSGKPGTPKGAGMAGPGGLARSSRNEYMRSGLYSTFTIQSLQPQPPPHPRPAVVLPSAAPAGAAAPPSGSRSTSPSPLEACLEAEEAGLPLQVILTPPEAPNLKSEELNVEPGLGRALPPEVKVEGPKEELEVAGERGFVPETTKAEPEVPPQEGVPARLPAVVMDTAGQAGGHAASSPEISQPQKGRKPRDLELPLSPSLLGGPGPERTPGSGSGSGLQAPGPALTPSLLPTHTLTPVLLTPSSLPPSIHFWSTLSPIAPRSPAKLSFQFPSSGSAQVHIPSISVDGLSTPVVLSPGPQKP
# In short: as §1
# GABPA = molecular target: T3, GABPA (Homo sapiens, UniProt Q06546 1-454)
# T3 sequence: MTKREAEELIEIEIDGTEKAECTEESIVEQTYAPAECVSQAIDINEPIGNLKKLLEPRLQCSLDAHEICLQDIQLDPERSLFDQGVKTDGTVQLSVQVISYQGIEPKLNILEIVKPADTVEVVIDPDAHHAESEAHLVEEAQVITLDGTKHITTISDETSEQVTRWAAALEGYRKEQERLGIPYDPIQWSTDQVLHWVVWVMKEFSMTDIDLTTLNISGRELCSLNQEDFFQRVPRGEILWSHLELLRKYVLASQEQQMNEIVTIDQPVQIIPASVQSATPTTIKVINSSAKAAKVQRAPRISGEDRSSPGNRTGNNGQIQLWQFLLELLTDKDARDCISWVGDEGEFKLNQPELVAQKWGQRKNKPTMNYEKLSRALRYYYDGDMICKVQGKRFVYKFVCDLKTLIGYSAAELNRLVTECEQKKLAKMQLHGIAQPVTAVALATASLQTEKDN
# In short: as §1
# ERG = molecular target: T4, ERG (Homo sapiens, UniProt P11308 1-479)
# T4 sequence: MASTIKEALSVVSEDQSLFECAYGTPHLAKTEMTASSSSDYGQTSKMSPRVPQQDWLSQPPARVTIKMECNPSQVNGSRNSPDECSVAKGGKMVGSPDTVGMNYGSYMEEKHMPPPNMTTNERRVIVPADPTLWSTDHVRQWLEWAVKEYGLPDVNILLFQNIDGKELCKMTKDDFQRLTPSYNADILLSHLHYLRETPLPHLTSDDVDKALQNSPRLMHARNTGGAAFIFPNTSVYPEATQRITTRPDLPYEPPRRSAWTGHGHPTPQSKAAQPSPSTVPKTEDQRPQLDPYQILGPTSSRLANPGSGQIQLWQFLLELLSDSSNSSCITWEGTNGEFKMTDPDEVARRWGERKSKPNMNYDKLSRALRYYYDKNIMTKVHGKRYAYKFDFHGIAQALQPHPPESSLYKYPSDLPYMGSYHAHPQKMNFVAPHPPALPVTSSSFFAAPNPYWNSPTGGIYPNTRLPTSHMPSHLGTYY
# In short: as §1
# ELF1 = ELF1 (Homo sapiens, UniProt P32519 1-619)
# ELF1, sequence (P32519 whole entry): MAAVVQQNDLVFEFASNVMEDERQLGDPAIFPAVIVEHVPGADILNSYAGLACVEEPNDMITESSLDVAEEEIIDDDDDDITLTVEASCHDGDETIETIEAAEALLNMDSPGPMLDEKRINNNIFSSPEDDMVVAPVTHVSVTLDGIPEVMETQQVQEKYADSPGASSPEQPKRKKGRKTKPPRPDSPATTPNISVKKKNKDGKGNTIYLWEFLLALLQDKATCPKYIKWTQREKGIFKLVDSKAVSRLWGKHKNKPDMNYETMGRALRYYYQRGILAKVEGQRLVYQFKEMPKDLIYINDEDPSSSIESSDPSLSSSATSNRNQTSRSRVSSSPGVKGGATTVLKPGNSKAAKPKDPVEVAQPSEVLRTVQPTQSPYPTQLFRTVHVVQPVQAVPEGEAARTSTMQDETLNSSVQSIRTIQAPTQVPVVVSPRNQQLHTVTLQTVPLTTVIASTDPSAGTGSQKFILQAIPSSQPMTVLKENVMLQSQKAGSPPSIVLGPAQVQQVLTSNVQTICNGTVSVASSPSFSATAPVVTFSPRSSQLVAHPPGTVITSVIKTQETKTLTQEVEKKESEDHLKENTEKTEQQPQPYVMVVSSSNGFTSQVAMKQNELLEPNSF
# In short: as §1
# EHF = molecular target: T5, EHF (Homo sapiens, UniProt Q9NZC4 1-300)
# T5 sequence: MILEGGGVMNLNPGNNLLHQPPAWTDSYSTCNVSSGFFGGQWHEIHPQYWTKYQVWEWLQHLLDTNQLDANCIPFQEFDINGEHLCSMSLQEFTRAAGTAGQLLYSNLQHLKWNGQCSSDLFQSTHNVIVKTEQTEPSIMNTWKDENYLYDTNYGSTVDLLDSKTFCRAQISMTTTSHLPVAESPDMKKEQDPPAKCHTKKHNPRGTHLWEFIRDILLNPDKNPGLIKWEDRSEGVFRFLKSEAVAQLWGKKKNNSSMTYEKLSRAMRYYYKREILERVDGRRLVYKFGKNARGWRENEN
# In short: as §1
# SPI1 = SPI1 (Homo sapiens, UniProt P17947 1-270)
# In short: as §1
# SPIB = SPIB (Homo sapiens, UniProt Q01892 1-262)
# SPIB, sequence (Q01892 whole entry): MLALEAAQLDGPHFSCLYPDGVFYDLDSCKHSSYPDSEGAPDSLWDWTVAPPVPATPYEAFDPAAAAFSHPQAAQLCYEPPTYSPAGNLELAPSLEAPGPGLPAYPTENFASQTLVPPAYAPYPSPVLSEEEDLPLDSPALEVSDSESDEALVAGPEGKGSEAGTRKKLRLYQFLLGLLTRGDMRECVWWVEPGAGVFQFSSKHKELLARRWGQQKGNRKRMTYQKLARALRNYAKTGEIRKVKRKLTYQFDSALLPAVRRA
# In short: as §1
# ELK3 = molecular target: T6, ELK3 (Homo sapiens, UniProt P41970 1-407)
# T6 sequence: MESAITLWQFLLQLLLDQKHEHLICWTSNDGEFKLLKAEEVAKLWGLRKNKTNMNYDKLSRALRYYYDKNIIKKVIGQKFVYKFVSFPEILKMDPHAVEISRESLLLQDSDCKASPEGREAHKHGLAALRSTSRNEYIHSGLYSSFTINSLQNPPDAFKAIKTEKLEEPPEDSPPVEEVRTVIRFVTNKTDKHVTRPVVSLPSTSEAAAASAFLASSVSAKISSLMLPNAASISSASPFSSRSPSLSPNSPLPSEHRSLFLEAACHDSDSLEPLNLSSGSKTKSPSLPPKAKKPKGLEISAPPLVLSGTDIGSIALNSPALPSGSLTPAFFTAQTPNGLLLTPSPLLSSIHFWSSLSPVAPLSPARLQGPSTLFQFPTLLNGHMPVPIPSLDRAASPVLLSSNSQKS
# In short: as §1
# FEV = molecular target: T7, FEV (Homo sapiens, UniProt Q99581 1-238)
# T7 sequence: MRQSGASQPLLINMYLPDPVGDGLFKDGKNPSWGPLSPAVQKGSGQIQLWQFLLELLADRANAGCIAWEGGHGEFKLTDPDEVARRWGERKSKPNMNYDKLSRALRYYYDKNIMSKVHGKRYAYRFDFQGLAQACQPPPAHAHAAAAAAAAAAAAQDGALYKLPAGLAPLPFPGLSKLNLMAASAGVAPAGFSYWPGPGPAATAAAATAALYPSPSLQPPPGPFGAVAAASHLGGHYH
# In short: as §1
# ETV5 = ETV5 (Homo sapiens, UniProt P41161 1-510)
# ETV5, sequence (P41161 whole entry): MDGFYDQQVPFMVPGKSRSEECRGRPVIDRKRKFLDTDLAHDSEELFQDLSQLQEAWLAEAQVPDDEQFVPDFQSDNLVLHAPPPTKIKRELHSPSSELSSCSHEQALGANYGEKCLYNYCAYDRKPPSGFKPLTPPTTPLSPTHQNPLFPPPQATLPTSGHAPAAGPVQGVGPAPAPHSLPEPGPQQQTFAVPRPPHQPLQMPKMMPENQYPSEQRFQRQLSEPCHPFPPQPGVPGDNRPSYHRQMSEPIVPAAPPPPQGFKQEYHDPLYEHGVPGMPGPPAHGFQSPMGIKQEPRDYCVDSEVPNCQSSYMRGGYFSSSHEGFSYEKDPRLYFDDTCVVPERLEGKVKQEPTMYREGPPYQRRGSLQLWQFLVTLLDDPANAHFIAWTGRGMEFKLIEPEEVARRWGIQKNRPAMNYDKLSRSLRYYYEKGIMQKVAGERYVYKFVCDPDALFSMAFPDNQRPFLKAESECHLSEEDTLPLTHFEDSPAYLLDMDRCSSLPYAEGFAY
# In short: as §1
# SPIC = molecular target: T8, SPIC (Homo sapiens, UniProt Q8N5J4 1-248)
# T8 sequence: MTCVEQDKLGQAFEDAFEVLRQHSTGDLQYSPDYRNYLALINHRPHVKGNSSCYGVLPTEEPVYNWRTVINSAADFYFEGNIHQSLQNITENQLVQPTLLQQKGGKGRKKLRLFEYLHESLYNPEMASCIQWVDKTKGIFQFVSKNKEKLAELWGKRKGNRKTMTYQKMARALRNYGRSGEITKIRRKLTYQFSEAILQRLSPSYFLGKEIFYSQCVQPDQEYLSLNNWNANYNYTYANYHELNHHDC
# In short: as §1
# ELF4 = ELF4 (Homo sapiens, UniProt Q99607 1-663)
# ELF4, sequence (Q99607 whole entry): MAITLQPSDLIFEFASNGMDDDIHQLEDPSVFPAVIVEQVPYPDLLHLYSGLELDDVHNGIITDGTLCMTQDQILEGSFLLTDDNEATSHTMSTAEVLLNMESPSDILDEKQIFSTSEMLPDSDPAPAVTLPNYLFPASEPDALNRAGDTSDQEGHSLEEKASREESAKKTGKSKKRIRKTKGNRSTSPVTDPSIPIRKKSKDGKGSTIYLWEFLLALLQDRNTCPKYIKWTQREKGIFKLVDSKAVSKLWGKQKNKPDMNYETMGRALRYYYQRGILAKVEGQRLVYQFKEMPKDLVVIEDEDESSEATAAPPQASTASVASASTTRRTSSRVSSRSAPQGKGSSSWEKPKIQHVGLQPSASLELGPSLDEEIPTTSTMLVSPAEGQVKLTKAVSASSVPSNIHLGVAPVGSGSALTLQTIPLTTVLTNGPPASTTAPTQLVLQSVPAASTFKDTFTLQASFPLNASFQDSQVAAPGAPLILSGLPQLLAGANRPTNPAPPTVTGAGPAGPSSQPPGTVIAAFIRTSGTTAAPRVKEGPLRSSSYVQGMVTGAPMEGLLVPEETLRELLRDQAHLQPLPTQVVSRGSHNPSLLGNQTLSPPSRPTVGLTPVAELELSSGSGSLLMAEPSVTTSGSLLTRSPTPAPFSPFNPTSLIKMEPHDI
# In short: as §1
# ELK4 = molecular target: T9, ELK4 (Homo sapiens, UniProt P28324-2 1-405)
# T9 sequence: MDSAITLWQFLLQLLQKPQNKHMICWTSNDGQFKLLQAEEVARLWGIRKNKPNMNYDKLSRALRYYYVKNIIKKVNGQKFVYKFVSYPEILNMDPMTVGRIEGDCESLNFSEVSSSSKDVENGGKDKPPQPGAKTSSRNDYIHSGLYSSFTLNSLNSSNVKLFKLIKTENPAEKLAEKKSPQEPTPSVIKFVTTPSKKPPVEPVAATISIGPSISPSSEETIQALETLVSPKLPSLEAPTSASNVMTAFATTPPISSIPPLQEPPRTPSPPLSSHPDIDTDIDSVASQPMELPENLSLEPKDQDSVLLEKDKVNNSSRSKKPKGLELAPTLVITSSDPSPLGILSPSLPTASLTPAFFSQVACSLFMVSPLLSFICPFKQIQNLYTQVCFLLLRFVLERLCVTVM
# In short: as §1
# ETV2 = molecular target: T10, ETV2 (Homo sapiens, UniProt O00321 1-342)
# T10 sequence: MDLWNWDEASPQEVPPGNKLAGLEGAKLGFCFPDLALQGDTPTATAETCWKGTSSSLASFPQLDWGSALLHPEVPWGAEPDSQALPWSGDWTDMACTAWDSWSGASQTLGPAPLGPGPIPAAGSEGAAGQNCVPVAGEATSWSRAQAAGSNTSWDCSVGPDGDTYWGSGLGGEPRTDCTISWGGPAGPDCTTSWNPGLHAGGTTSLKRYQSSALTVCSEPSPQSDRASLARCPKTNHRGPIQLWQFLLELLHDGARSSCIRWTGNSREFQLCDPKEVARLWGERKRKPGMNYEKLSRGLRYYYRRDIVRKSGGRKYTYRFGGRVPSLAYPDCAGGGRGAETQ
# In short: as §1
# ELF3 = molecular target: T11, ELF3 (Homo sapiens, UniProt P78545 1-371)
# T11 sequence: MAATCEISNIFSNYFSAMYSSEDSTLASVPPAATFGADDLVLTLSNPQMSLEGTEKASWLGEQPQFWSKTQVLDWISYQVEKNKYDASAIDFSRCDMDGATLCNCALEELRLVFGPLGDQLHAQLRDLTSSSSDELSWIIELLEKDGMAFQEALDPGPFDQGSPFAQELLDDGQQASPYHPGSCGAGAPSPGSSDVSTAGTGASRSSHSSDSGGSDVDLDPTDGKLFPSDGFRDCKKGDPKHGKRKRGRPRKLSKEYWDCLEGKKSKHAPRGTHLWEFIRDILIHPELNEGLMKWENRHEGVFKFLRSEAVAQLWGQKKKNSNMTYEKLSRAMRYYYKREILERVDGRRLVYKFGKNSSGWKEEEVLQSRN
# In short: as §1
# ETV1 = ETV1 (Homo sapiens, UniProt P50549 1-477)
# ETV1, sequence (P50549 whole entry): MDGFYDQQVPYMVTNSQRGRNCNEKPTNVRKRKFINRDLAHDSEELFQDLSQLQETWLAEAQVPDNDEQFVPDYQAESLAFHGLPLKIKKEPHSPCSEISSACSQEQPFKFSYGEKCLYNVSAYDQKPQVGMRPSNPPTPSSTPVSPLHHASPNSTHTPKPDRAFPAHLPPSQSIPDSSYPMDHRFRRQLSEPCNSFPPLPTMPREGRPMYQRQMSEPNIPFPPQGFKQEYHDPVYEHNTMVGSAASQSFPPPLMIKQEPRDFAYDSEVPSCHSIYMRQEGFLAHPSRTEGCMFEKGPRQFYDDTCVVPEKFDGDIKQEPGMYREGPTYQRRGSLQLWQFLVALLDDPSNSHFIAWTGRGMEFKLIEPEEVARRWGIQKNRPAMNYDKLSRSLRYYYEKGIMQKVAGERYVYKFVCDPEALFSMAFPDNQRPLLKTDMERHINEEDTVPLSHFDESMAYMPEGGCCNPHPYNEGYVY
# In short: as §1
sequence,measurement,setting,value
AGCGAC,binding signal,FLI1,"1.09 fold enrichment (6-mer frequency, TF over GST control)"
same,binding signal,ELK1,"1.15 fold enrichment (6-mer frequency, TF over GST control)"
same,binding signal,GABPA,"1.09 fold enrichment (6-mer frequency, TF over GST control)"
same,binding signal,ERG,"1.23 fold enrichment (6-mer frequency, TF over GST control)"
same,binding signal,ELF1,"1.17 fold enrichment (6-mer frequency, TF over GST control)"
same,binding signal,EHF,"1.23 fold enrichment (6-mer frequency, TF over GST control)"
same,binding signal,SPI1,"1.06 fold enrichment (6-mer frequency, TF over GST control)"
same,binding signal,SPIB,"1.16 fold enrichment (6-mer frequency, TF over GST control)"
same,binding signal,ELK3,"1.04 fold enrichment (6-mer frequency, TF over GST control)"
same,binding signal,FEV,"1.19 fold enrichment (6-mer frequency, TF over GST control)"
same,binding signal,ETV5,"1.13 fold enrichment (6-mer frequency, TF over GST control)"
same,binding signal,SPIC,"1.19 fold enrichment (6-mer frequency, TF over GST control)"
same,binding signal,ELF4,"1.19 fold enrichment (6-mer frequency, TF over GST control)"
same,binding signal,ELK4,"1.25 fold enrichment (6-mer frequency, TF over GST control)"
same,binding signal,ETV2,"1.22 fold enrichment (6-mer frequency, TF over GST control)"
same,binding signal,ELF3,"1.01 fold enrichment (6-mer frequency, TF over GST control)"
same,binding signal,ETV1,"1.12 fold enrichment (6-mer frequency, TF over GST control)"
